{"source": "PubChem BioAssay (NCI)", "note": "Where “and” joins values, the source holds several entries; their conditions need not be identical. Equal entries are not always repeated. Compounds without any hit were thinned out: in the full panel of roughly 83,000, 20% have a hit.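 Single-dose data. Exposure time 48 hours. Values below 10 considered active.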 Calls of active or inactive are those of the source.", "data": [{"test_system": "MCF7 breast", "assay": "NCI-60 one-dose screen, 48 h (100 = growth as untreated, 0 = no growth, -100 = all killed)", "conditions": "10 µM unless noted", "values": [{"compound": "COc1c(/C=C/C=O)cc2c(c1OC)OCO2", "growth": "-30% [100 µM] (active) and -83.3% [100 µM] (active)"}, {"compound": "On1c(-c2ccccc2)nc2ccccc2c1=S", "growth": "6.65% [100 µM] (active) and -68.9% [100 µM] (active)"}, {"compound": "COc1ccc2nc3c4c(nccc4c2c1)-c1ncccc1C3=O", "growth": "-82% [50 µM] (active) and -100% [50 µM] (active)"}, {"compound": "N=C1C(=N)c2ccccc2-c2ccccc21", "growth": "30.7% [100 µM] (inactive) and 0.817% [100 µM] (active)"}, {"compound": "Cn1c(COC(=O)NC2CCCCC2)c(COC(=O)NC2CCCCC2)c2ccc3cc(Cl)c(Cl)cc3c21", "growth": "-78.6% [100 µM] (active)"}, {"compound": "CC1(C)CCC[C@]2(C)[C@@H](C=O)C(C=O)=CC[C@@H]12", "growth": "-13.9% [100 µM] (active) and -1.67% [100 µM] (active)"}, {"compound": "CCOc1ccc(NC(=O)/C(=N\\N)C(C(=O)OC)c2nc3ccc(Cl)cc3[nH]c2=O)cc1", "note": "(stereo not drawn)", "growth": "73% [100 µM] (inactive) and 60.5% [100 µM] (inactive)"}, {"compound": "C=C1C(=O)OC2CC1C(OC(=O)/C=C/c1ccccc1)C/C(C)=C/CC/C(C)=C/CCC2(C)O", "note": "(stereo not drawn)", "growth": "-76% [100 µM] (active) and -30% [100 µM] (active)"}, {"compound": "Cc1cc(O)c2c(c1)C(=O)C(c1c(C)cc3c(c1O)C(=O)C1OC1C3=O)=CC2=O", "note": "(stereo not drawn)", "growth": "-64.5% [100 µM] (active) and -90% [100 µM] (active)"}, {"compound": "CCOC(=O)C1C(C(C)C)C2(C#N)C(=N)OC1(C)C2(C#N)C#N", "note": "(stereo not drawn)", "growth": "2.36% [100 µM] (active) and -41% [100 µM] (active)"}, {"compound": "COC(=O)[C@]1(C)CCC[C@@]2(C)[C@@H]3C[C@@H]4[C@H]5C[C@@]3(CC[C@@H]21)C[C@@]45C", "growth": "-81% [100 µM] (active) and -80% [100 µM] (active)"}, {"compound": "O=C(CCc1ccccc1)ON1C(=S)NC(c2ccccc2)(c2ccccc2)C1=S", "growth": "-45.8% [100 µM] (active) and 5.76% [100 µM] (active)"}, {"compound": "O=C(/C=C/c1ccccc1)CCC1C(=O)c2ccccc2C1=O", "growth": "48% [100 µM] (inactive) and 57.5% [100 µM] (inactive)"}, {"compound": "CC1(C=O)CCC23COC4(CCC5C6(C)CCC(OC7OCC(OC8OC(CO)C(O)C(OC9OC(CO)C(O)C(O)C9O)C8OC8OCC(O)C(O)C8O)C(O)C7OC7OC(CO)C(O)C(O)C7O)C(C)(C)C6CCC5(C)C4(C)CC2O)C3C1", "note": "(stereo not drawn)", "growth": "-68.6% [100 µM] (active) and -39.6% [100 µM] (active)"}, {"compound": "CC1=CC[C@@H]2[C@@H](CC[C@@]2(C)O)C(C)(C)[C@H]1CC[C@@H]1[C@@]2(C)CC[C@@H](O)C(C)(C)O[C@@H]2CC[C@]1(C)O", "growth": "-12.8% [100 µM] (active) and -70.8% [100 µM] (active)"}, {"compound": "CC1=CC[C@@H]2[C@@H](CC[C@@]2(C)O)C(C)(C)[C@H]1CC[C@@H]1[C@@]2(C)CCC(=O)C(C)(C)O[C@@H]2CC[C@]1(C)O", "growth": "-36.8% [100 µM] (active) and -100% [100 µM] (active)"}, {"compound": "CC(C)(C)N/N=C(/Cc1nc2c3c(ccc2[nH]c1=O)C(=O)c1ccccc1C3=O)C(=O)NC1=C(Cl)C(=O)c2ccccc2C1=O", "growth": "6.76% [100 µM] (active) and -75.9% [100 µM] (active)"}, {"compound": "CC1=C(C2=C(C)C(=O)C(=O)c3cc(C)ccc32)c2ccc(C)cc2C(=O)C1=O", "growth": "-55.4% [100 µM] (active) and -100% [100 µM] (active)"}, {"compound": "COc1ccc(Nc2nc3ccc(C(F)(F)F)cc3nc2C(=O)O)cc1", "growth": "-31.5% [100 µM] (active) and -100% [100 µM] (active)"}, {"compound": "C=CCO/N=C/c1cc(NC(=S)c2ccoc2C)ccc1Cl", "growth": "-83.2% [100 µM] (active) and -45% [100 µM] (active)"}, {"compound": "CC1OC(OC2C(OC3CCC4(C)C(CCC5(C)C4CC=C4C6CC(C)(C)CCC6(C(=O)O)CCC45C)C3(C)CO)OCC(O)C2O)C(O)C(O)C1O", "note": "(stereo not drawn)", "growth": "-88% [100 µM] (active) and -90.5% [100 µM] (active)"}, {"compound": "C=c1c2ccccc2oc2nc3[nH]c(N)c(C#N)c(N)c3c(=N)c12", "growth": "25.6% [100 µM] (inactive) and 0.562% [100 µM] (active)"}, {"compound": "CN1CCc2cc3c(c4c2C1C(O)c1ccccc1-4)OCO3", "note": "(stereo not drawn)", "growth": "-24.6% [100 µM] (active) and -58.3% [100 µM] (active)"}, {"compound": "Cc1ccc(/C=N/Nc2cc(C)c3cccc(C)c3n2)s1", "growth": "-73.1% [100 µM] (active) and -100% [100 µM] (active)"}, {"compound": "O=C(O)CCCOc1cc(-c2ccccc2F)nc2cc3c(cc12)OCO3", "growth": "9.31% [100 µM] (active) and -50% [100 µM] (active)"}, {"compound": "C=C(C)C1CC2(C)C(C)CC(O)CC2C(OC(=O)C=C(C)C)C1O", "note": "(stereo not drawn)", "growth": "5.38% [100 µM] (active) and 25.4% [100 µM] (inactive)"}, {"compound": "CC1(C)CCC2(C(=O)O)C(O)CC3(C)C(=CCC4C5(C)CCC(OC6OCC(O)C(O)C6OC6OCC(O)C(O)C6OC6OCC(O)C(OC7OC(CO)C(O)C(O)C7O)C6O)C(C)(C)C5CCC43C)C2C1", "note": "(stereo not drawn)", "growth": "76.4% [100 µM] (inactive) and 25.5% [100 µM] (inactive)"}, {"compound": "C[C@@H]1CCC([C@@H](C)[C@H]2CC[C@H]3[C@@H]4CC[C@H]5C[C@@H](O)CC[C@]5(C)[C@H]4CC[C@]23C)=NC1", "growth": "8.1% [100 µM] (active) and -46.7% [100 µM] (active)"}, {"compound": "COc1ccc2c(c1)C(N)=C(c1ccccc1)C2=O", "growth": "57.4% [100 µM] (inactive) and 16.6% [100 µM] (inactive)"}, {"compound": "CC1=C(Cl)C[C@@H](/C(C)=C\\Cl)O[C@@]1(O)C(Br)Br", "growth": "19.3% [100 µM] (inactive) and -76.7% [100 µM] (active)"}, {"compound": "Fc1cccc(F)c1C1SCc2nc3cc4ccccc4cc3n21", "note": "(stereo not drawn)", "growth": "-28.9% [100 µM] (active) and -2.13% [100 µM] (active)"}, {"compound": "Cc1ccc(NC(=S)C#N)cc1Cl", "growth": "-25.7% [100 µM] (active) and -100% [100 µM] (active)"}, {"compound": "Cc1c2c(c(C)c3c[n+](C)ccc13)Oc1ccccc1O2", "growth": "-33.4% [100 µM] (active) and -100% [100 µM] (active)"}, {"compound": "CCOc1cc2c(cc1O)/C(=N\\OC)C[C@@H]1[C@@H]2CC[C@]2(C)[C@@H](O)CC[C@@H]12", "growth": "0.562% [100 µM] (active) and -100% [100 µM] (active)"}, {"compound": "C=C1C(=O)OC2CC3(C)CCCC(C)C3=CC12", "note": "(stereo not drawn)", "growth": "-91.8% [100 µM] (active) and -84.5% [100 µM] (active)"}, {"compound": "S=C1NC2=C(COc3ccccc32)C(c2ccc(Cl)cc2)N1", "note": "(stereo not drawn)", "growth": "-4.81% [100 µM] (active) and -100% [100 µM] (active)"}, {"compound": "C=C1C(=O)C2=CC1CCC(=O)C1(C)CCC(OC(C)=O)C(C)(C)C1CC2O", "note": "(stereo not drawn)", "growth": "-80.9% [100 µM] (active) and -63.1% [100 µM] (active)"}, {"compound": "O=Cc1ccc(-c2ccc(-c3ccc(CO)s3)o2)s1", "growth": "-23.2% [100 µM] (active) and -100% [100 µM] (active)"}]}]}
